Results filed as inconclusive are left out. Active and inactive are the calls of the source. Unless noted, calls come from the whole dose curve; as a rule, active = well fitted curve in the direction sought with a large enough effect; inconclusive = small, poorly fitted or top-dose-only effect, or another doubt; inactive = no such curve, though single readings can be large; an effect the other way counts as inactive or inconclusive.
Key:
[1] = target: Lysosomal acid glucosylceramidase (Homo sapiens) (UniProt P04062); experiment: Glucocerebrosidase-p2 (AID 348; in the data active = potency below about 10 µM; note: potency is the fitted concentration of half-maximal effect); details: purified GBA, blue fluorogenic substrate, 40 min
In short: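 Normal human glucocerebrosidase (0.2 nM) with blue fluorogenic substrate (80 uM final) in citrate/phosphate pH 5.9 with 10mM sodium taurocholate, 0.01% tween-20; 40 min RT, NaOH/glycine stop; fluorescence Ex 365/Em 440; AC50 from a titration from 0.6 nM upwards.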

[2] = target: Glucocorticoid receptor (Homo sapiens) (UniProt P04150); experiment: GR-GFP Redistribution (AID 450;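 active = compounds whose dose series gives a full or clear partial fitted curve of increased nuclear translocation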; note: potency is the fitted concentration of half-maximal effect); details: U2OS GR-GFP nuclear translocation, laser cytometry, 2 h
[3] = target: Glucocorticoid receptor (Homo sapiens) (UniProt P04150); experiment: GR-EFC Redistribution (AID 451; calls by dose curve; note: potency is the fitted concentration of half-maximal effect); details: CHO-K1 GR-EFC translocation, beta-gal luminescence, 2 h
In short: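 CHO-K1 cells stably expressing nuclear-localized β-gal enzyme acceptor and GR fused C-terminally to the enzyme donor fragment; ligand-driven nuclear translocation restores β-gal by complementation. Compounds titrated up to 46 uM final, 2 h at 37 °C; luminescence read.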

[4] = target: Mitogen-activated protein kinase 10 (Mus musculus) (UniProt Q61831); experiment: JNK3 AlphaScreen Assay (AID 530; active = well fitted curve in either direction with a large enough effect, not every such curve was filed as active;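 note: kinase came from lysate of stimulated human HepG2 cells; signal reports phosphorylation of biotinylated GST-cJun 1-79 at Ser73 with 10 µM ATP; % is set by controls: 0 for no effect and ±100 for the full control effect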); details: JNK3 lysate, c-Jun phosphorylation; series mostly up to 57.1 µM
In short: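 Biotinylated GST-cJun(1-79) served as substrate for JNK3 in HepG2 lysates stimulated with IL-1beta and TNF-alpha. ATP was 10 uM final, pH 7.6. Ser73 phosphorylation was quantified by AlphaScreen (680 nm excitation).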

[5] = target: Cytochrome P450 3A4 (Homo sapiens) (UniProt P08684); experiment: qHTS Assay for Activators of Cytochrome P450 3A4 (AID 885); details: recombinant CYP3A4, Luciferin-PPXE luminescence, 60 min; series mostly up to 57.1 µM; note: nearly all actives have a fitted effect of over 65% in size
In short: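 Activators are scored by enhanced luminescence from CYP3A4 conversion of luciferin-PPXE (25uM, equal to KM) to luciferin, after 60 min at RT with an NADPH-regenerating system.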

[6] = qHTS Assay for Identification of Small Molecule Agonists for Hypoxia Response Element Signaling Pathway (AID 914; active = well fitted activation curve with a large enough effect in the signal ratio, with a control signal flat, not every such curve was filed as active; the % refers to the signal ratio; note: potency is the fitted concentration of half-maximal effect); details: ME-180 HRE-bla reporter, beta-lactamase ratio, CoCl2, 17 h; activation: hits give high values
In short: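 HRE-bla ME-180 assay for agonist-like enhancement of an EC50 CoCl2 stimulus: 17 h at 37 degrees Celsius, CCF4 for 2.5 h, ratiometric 460/530 nm signal converted to %Activity and fitted to AC50.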

[7] = target: Dual specificity protein kinase CLK4 (Homo sapiens) (UniProt Q9HAZ1); experiment: qHTS Assay for Inhibitors of CDC-like Kinase 4 (Kinase-Glo Assay) (AID 1770); details: recombinant Clk4, Kinase-Glo ATP depletion luminescence; series mostly up to 66.7 µM; note: nearly all actives have a fitted effect of over 65% in size; note: potency is the fitted concentration of half-maximal effect
In short: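 Readout: Kinase-Glo luminescence from ATP left after a 4.5 h room-temperature reaction of 25 nM Clk4 with 100 uM RS peptide and 1 uM ATP (final). Buffer: 25 mM Tris pH 7.5, 10 mM MgCl2.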

[8] = target: Dual specificity protein kinase CLK4 (Homo sapiens) (UniProt Q9HAZ1); experiment: qHTS Assay for Inhibitors of CDC-like Kinase 4 (ADP-Glo Assay) (AID 1771); details: recombinant CLK4, ADP-Glo luminescence; series mostly up to 80 µM; note: nearly all actives have a fitted effect of over 70% in size; note: potency is the fitted concentration of half-maximal effect
In short: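 In this ADP-Glo format, 1 uM ATP and 100 uM RS peptide served as substrates for 25 nM Clk4 in Mg2+/EGTA/DTT/Triton buffer; reactions ran 1 hr at room temperature before luminescent ADP quantification.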

[9] = target: Dual specificity protein kinase CLK4 (Homo sapiens) (UniProt Q9HAZ1); experiment: qHTS Assay for Inhibitors of CDC-like Kinase 4 (ADP-FP Assay) (AID 1795); details: Transcreener ADP fluorescence polarization; series mostly up to 50 µM; note: nearly all actives have a fitted effect of over 60% in size; note: potency is the fitted concentration of half-maximal effect
In short: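 FP readout: Orange Transcreener ADP2 tracer (4 nM) plus ADP antibody, read after 30 min at room temperature. Kinase step: 6.25 nM Clk4, 100 uM RS peptide, 1 uM ATP, pH 7.5, 1 h.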

[10] = target: Ubiquitin carboxyl-terminal hydrolase 1 (Homo sapiens) (UniProt O94782); experiment: Inhibitors of USP1/UAF1: Pilot qHTS (AID 504865); details: purified USP1/UAF1, Ub-rhodamine cleavage fluorescence; series mostly up to 54.9 µM;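 note: rhodamine fluorescence freed from ubiquitin-rhodamine substrate followed over time; top concentration of the series differs between compounds; % is set by controls: 0 for no effect and ±100 for the full control effect; nearly all actives have a fitted effect of over 35% in size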
In short: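 1nM USP1/UAF1 + cpd, 15 min RT; start w/ Ub-Rho 150nM final; kinetic FL 480/540 nm, 6 reads q60 s. Buffer 50mM HEPES pH 7.8, 0.5mM EDTA, 1mM TCEP, 0.01% Tween-20, 0.1 mg/ml BSA.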

[11] = Primary qHTS for small molecule stabilizers of the endoplasmic reticulum resident proteome: Secreted ER Calcium Modulated Protein (SERCaMP) assay (AID 1508630); details: SH-SY5Y GLuc-SERCaMP (Gaussia luciferase released on ER calcium loss) secretion, thapsigargin, luminescence; series mostly up to 38.4 µM; note: % is set by controls: 0 for no effect and ±100 for the full control effect
In short: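 The SH-SY5Y reporter protocol was run at 3 concentrations up to 38.3 uM (primary) or 11 concentrations (follow-up): 16 h compound, 100 nM thapsigargin for 4 h, then extracellular luciferase luminescence.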

[12] = target: Cytochrome P450 1A2 (Homo sapiens) (UniProt P05177); experiment: p450-cyp1a2 (AID 410; calls by dose curve; note: potency is the fitted concentration of half-maximal effect); details: recombinant CYP1A2, luciferin-ME demethylation, luminescence; series mostly up to 57 µM
In short: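 Read-out is luminescence from luciferin produced by CYP1A2 demethylation of Luciferin-ME (100uM, at Km). Detection reagent stopped the 60 min NADPH-dependent reaction; signals were normalized to 57 uM furafylline.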

[13] = target: 3',5'-cyclic-AMP phosphodiesterase 4B (Homo sapiens) (UniProt Q07343); experiment: qHTS Assay for Inhibitors of PDE-IV (AID 607; active = well fitted activation curve with a large enough effect in the main read-out, with a control signal flat, not every such curve was filed as active; note: % of control where 0% means no effect); details: HEK293 ACTOne CNG channel cells, membrane potential fluorescence; series mostly up to 22.9 µM
In short: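 The readout is membrane depolarisation from a cAMP-sensing CNG channel, detected with a potential dye at ex 535/em 590. Cells were HEK293-derived (endogenous PDE-IV) at 1000 cells/well, titrated up to 22.9 uM final.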

[14] = target: Cytochrome P450 2C9 (Homo sapiens) (UniProt P11712); experiment: qHTS Assay for Inhibitors and Substrates of Cytochrome P450 2C9 (AID 883); details: recombinant CYP2C9, luciferin-H luminescence, 60 min; series mostly up to 57.1 µM; note: potency is the fitted concentration of half-maximal effect; nearly all actives have a fitted effect of over 60% in size
In short: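 CYP2C9 deoxyluciferin hydroxylation, 37C, 60 min with NADPH regeneration; 10nM enzyme, 100uM Luciferin-H (KM). Glo detection reagent stopped reaction; luminescence normalized to sulphaphenazole (57uM) full inhibition.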

[15] = AP1 Signaling Pathway (AID 357; active = well fitted curve in either direction with a large enough effect, not every such curve was filed as active;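 note: ME-180 reporter cells stimulated with EGF at its EC50 level; % is set by controls: 0 for no effect and ±100 for the full control effect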); details: ME-180 AP-1-bla reporter, EGF-induced, beta-lactamase ratio, 5 h; at 7.69 µM (top of the series) unless noted
In short: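 Read-out was the 460nm/530nm emission ratio (excitation 405nm) after CCF4 loading for 2.5 hours at room temperature. Cells carried an AP-1-driven beta-lactamase reporter, were stimulated with EC50 EGF plus compound for 5 hours, and AC50 values came from titrations.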

[16] = NFAT Signaling Pathway (AID 444; active = well fitted curve in either direction with a large enough effect, not every such curve was filed as active;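 note: carbachol stimulus at about its EC50 of 1 µM final; % is set by controls: 0 for no effect and ±100 for the full control effect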); details: Jurkat NFAT-bla M1, carbachol, beta-lactamase ratio, 5 h; at 7.69 µM (top of the series) unless noted
In short: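 Jurkat cells carrying an NFAT-driven β-lactamase reporter and co-transfected muscarinic M1 receptor were treated with compound plus carbachol (1 uM final, an EC50 level) for 5 h at 37 °C. CCF4 loading followed for 1 h at RT; 460/530 nm ratio gave %activity.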

[17] = Stat Signaling Pathway (AID 446; active = well fitted curve in either direction with a large enough effect, not every such curve was filed as active); details: ME-180 (cervical carcinoma) SIE beta-lactamase reporter, IL-6 stimulated, 5 h; at 7.69 µM (top of the series) unless noted
In short: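 Emission at 460 and 530 nm (excitation 405 nm) reports SIE-controlled beta-lactamase in ME-180 cells. Cells received compound with 40 pM IL-6 for 5 hrs at 37 C; data scaled between 300 pM IL-6 and 125 nM JAK-inhibitor controls.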

[18] = target: Cytochrome P450 2C19 (Homo sapiens) (UniProt P33261); experiment: qHTS Assay for Inhibitors and Substrates of Cytochrome P450 2C19 (AID 899); details: recombinant CYP2C19, luciferin-H EGE luminescence; series mostly up to 57.1 µM; note: potency is the fitted concentration of half-maximal effect; nearly all actives have a fitted effect of over 60% in size
In short: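 In 50mM KPO4, the reaction held 5nM enzyme and KM-level (10uM) Luciferin-H EGE; it ran 60 min at 37C after NADPH regeneration and a 10 min compound preincubation. Luminescence values were scaled to 57uM ketoconazole as complete inhibition.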

Sequence of Lysosomal acid glucosylceramidase (Homo sapiens) (P04062 whole entry, looked up): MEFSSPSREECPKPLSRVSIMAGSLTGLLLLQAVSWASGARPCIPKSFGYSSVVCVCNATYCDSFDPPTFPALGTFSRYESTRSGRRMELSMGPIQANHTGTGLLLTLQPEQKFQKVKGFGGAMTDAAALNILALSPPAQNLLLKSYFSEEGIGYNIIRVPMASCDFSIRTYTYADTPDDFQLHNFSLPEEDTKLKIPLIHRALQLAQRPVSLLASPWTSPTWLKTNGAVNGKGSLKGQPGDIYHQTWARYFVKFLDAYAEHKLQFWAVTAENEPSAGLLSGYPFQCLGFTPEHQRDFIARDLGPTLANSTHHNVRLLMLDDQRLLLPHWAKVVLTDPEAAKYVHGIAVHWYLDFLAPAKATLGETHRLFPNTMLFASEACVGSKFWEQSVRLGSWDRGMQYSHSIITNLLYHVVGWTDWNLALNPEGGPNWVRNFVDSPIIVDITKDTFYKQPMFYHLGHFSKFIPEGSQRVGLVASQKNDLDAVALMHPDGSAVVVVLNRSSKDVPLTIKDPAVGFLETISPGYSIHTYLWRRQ
Sequence of Cytochrome P450 3A4 (Homo sapiens) (P08684 whole entry, looked up): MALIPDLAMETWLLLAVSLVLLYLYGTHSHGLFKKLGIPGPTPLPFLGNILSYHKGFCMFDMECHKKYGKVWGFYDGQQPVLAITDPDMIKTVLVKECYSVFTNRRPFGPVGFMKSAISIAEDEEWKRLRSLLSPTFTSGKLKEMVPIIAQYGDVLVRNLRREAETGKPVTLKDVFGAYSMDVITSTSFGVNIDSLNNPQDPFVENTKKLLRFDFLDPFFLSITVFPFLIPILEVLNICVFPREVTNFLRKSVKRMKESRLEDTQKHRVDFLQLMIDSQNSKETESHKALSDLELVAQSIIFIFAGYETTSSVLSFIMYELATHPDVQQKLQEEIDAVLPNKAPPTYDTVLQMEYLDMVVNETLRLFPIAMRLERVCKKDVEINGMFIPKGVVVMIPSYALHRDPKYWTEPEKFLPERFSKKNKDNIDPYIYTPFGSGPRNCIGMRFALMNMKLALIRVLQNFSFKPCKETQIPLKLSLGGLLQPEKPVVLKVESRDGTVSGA
Sequence of Glucocorticoid receptor (Homo sapiens) (P04150 whole entry, looked up, the tested form may be a part): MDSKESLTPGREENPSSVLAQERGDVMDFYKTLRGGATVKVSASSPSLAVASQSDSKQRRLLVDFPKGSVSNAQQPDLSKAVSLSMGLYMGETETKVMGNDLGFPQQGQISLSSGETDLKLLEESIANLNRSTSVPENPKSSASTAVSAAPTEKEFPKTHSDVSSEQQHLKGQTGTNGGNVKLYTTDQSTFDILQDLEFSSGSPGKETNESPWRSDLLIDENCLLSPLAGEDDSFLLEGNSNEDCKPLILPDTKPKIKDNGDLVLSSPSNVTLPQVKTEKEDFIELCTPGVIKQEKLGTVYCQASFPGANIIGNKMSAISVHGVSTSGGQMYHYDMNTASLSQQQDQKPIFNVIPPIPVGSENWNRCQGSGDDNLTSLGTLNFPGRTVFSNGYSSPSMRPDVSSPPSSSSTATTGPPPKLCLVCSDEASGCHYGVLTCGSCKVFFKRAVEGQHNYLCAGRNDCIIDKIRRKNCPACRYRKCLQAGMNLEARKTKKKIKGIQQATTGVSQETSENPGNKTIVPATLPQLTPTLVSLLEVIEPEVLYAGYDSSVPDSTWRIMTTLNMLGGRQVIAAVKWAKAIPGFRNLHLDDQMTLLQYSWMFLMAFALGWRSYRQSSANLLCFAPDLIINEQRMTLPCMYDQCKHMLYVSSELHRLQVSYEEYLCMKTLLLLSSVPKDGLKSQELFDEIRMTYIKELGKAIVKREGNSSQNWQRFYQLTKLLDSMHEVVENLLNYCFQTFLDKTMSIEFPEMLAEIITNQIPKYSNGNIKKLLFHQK
Sequence of Cytochrome P450 1A2 (Homo sapiens) (P05177 whole entry, looked up): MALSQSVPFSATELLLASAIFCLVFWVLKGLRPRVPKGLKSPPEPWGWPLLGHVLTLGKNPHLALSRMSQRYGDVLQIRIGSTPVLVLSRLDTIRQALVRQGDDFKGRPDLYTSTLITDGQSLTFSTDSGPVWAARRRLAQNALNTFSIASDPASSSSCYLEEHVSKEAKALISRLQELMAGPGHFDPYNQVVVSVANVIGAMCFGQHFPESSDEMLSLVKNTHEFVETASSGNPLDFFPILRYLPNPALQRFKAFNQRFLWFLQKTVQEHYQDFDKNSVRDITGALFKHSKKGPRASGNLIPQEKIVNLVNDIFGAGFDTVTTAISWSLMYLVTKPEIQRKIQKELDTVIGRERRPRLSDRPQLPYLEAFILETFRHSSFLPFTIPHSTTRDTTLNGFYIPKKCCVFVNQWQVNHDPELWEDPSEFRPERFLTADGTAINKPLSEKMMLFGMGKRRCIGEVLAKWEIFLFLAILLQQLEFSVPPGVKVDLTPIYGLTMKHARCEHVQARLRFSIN
Sequence of 3',5'-cyclic-AMP phosphodiesterase 4B (Homo sapiens) (Q07343 whole entry, looked up): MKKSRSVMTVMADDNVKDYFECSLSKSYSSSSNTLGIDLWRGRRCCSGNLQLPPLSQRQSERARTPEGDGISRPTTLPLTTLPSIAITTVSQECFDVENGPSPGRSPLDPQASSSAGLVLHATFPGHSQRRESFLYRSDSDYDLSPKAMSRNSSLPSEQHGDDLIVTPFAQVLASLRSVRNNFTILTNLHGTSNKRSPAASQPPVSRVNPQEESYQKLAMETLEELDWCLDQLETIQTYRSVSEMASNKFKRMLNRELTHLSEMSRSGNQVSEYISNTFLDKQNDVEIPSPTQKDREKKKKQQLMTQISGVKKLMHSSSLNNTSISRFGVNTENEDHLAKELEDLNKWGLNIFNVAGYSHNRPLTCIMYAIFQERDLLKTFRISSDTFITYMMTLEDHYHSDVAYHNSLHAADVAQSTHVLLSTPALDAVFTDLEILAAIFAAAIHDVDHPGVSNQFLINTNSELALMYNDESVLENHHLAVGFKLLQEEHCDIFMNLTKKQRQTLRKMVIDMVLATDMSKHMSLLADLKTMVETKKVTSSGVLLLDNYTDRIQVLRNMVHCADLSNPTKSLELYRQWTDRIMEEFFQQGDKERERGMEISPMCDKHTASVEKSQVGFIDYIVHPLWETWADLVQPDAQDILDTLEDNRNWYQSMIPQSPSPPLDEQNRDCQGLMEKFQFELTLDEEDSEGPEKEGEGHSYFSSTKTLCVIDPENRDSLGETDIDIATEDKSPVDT
Sequence of Dual specificity protein kinase CLK4 (Homo sapiens) (Q9HAZ1 whole entry, looked up): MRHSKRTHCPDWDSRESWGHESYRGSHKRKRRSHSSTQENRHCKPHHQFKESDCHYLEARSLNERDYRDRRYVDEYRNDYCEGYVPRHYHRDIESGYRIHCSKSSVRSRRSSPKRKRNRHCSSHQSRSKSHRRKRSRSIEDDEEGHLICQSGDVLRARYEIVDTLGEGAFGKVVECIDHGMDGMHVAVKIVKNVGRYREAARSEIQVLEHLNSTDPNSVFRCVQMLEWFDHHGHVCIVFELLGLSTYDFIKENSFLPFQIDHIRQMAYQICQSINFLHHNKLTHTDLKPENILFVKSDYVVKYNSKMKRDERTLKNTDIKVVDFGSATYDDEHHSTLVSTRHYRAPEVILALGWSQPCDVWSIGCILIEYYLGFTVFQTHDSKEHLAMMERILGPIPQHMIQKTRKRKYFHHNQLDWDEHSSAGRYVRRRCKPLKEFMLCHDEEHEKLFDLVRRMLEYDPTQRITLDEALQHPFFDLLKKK
Sequence of Ubiquitin carboxyl-terminal hydrolase 1 (Homo sapiens) (O94782 whole entry, looked up): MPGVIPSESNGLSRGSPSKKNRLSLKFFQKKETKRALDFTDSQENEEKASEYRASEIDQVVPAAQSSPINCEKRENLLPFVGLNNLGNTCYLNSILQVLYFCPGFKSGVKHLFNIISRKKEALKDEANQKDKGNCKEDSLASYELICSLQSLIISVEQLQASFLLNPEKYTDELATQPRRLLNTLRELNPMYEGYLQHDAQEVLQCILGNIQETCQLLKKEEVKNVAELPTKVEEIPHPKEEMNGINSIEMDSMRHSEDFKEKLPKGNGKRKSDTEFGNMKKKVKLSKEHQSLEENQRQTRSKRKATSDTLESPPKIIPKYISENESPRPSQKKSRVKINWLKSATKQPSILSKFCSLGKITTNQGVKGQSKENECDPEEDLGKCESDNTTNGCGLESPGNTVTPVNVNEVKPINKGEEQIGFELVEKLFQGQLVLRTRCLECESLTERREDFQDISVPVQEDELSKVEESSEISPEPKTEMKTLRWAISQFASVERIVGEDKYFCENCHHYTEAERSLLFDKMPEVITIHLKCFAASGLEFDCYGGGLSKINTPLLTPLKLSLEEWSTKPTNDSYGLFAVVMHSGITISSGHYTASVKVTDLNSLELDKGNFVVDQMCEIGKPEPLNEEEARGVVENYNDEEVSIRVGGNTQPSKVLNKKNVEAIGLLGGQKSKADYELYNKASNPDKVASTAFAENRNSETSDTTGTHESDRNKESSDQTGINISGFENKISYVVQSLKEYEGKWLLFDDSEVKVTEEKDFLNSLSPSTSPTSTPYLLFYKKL
Sequence of Cytochrome P450 2C19 (Homo sapiens) (P33261 whole entry, looked up): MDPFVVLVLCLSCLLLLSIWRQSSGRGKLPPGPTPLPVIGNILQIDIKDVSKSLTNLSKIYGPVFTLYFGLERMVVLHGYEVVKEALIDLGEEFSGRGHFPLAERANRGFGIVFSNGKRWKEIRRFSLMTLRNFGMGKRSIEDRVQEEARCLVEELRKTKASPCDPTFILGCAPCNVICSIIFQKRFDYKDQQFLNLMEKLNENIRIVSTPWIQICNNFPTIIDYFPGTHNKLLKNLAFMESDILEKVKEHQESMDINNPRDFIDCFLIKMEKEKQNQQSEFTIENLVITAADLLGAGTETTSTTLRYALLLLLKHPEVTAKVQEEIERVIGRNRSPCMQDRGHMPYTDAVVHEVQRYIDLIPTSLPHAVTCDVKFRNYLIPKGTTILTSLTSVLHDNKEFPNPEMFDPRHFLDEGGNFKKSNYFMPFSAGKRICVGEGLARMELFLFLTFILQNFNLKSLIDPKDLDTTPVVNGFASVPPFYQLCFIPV

CCNc1ncc2nc(-c3ccccc3)c(=O)n(Cc3cccc(OC)c3)c2n1
inactive: Potency [1] > 11.4 µM | Potency [2] > 9.22 µM | Potency [3] > 46 µM | Potency [4] | Potency [5] | Potency [7] | Potency [8] | Potency [9] | Potency [10] | outcome [11]
active: Potency [6] 3.16 µM

CN(C)c1ncc2nc(-c3ccccc3)c(=O)n(CCc3ccccc3)c2n1
active: Potency [12] 20 µM | Potency [14] 0.631 µM | Potency [6] 3.16 µM
inactive: Potency [1] > 11.4 µM | Potency [2] > 9.22 µM | Potency [3] > 46 µM | Potency [13] | Potency [7] | Potency [8] | Potency [9] | Potency [10] | outcome [11]

COc1ccc(-n2c(=O)c(-c3cc(F)cc(F)c3)nc3cnc(N4CCOCC4)nc32)cc1
inactive: Potency [1] > 11.4 µM | Potency [2] > 9.22 µM | Potency [3] > 46 µM | Potency [4] | Potency [13] | Potency [5] | Potency [7] | Potency [8] | Potency [9] | Potency [10] | outcome [11]
active: Potency [12] 15.8 µM | Potency [6] 1.58 µM

O=c1c(-c2cccs2)nc2cncnc2n1Cc1ccc(F)cc1
active: Potency [12] 2.51 µM | Potency [18] 7.94 µM
inactive: activity change, negative = inhibition [15] -19.2% | activity change, negative = inhibition [16] -15.7% | activity, negative = inhibition [17] -3.58% | Potency [2] > 9.22 µM | Potency [3] > 46 µM | Potency [4] | Potency [13] | Potency [5] | Potency [7] | Potency [8] | Potency [9] | Potency [10] | outcome [11]

O=c1c(-c2ccc(F)cc2)nc2cnc(N3CCOCC3)nc2n1Cc1ccc(F)cc1
inactive: Potency [1] > 11.4 µM | Potency [2] > 9.22 µM | Potency [3] > 46 µM | Potency [4] | Potency [13] | Potency [7] | Potency [8] | Potency [9] | Potency [10] | outcome [11]
active: Potency [12] 20 µM | activity, negative = inhibition [17] 105% [activator] | Potency [6] 0.398 µM

COc1ccc(CNc2ncnc3ccc(-c4ccc5c(c4)OCO5)cc23)c(OC)c1
active: Potency [7] 1.41 µM | Potency [8] 1.41 µM | Potency [9] 0.398 µM
inactive: activity change, negative = inhibition [15] -16.9% | activity, negative = inhibition [17] -5.8% | Potency [2] > 46 µM | Potency [3] > 46 µM | Potency [4] | Potency [10] | outcome [11]

COc1cccc(-c2cc(NCc3cnc(C)cn3)ncn2)c1
active: Potency [12] 5.01 µM | Potency [7] 17.8 µM | Potency [8] 15.8 µM
inactive: Potency [1] > 11.4 µM | activity change, negative = inhibition [15] 12.1% | activity change, negative = inhibition [16] -0.299% | activity, negative = inhibition [17] -1.25% | Potency [2] > 46 µM | Potency [3] > 46 µM | Potency [4] | Potency [13] | Potency [10] | outcome [11]

— PubChem BioAssay (NCATS)
